Assay outcomes from PubChem BioAssay.
Only some compounds are listed: those with a hit (about 1.2% of all), similar ones and a draw of the others.
CtBP-E1A blk: blocks the CtBP interaction with E1A; AlphaScreen GST-E1A/His-CtBP binding, 1536-well; hits give low values; activity change, % (concentration not given with the values); actives 0.49% (n = 340,000)
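Protein mix (5X: 125 nM each GST-E1A, His-CtBP) was incubated with pinned compound 2 h at 37 deg C in dark, in 50 mM Tris pH 8.0 buffer with 300 mM NaCl. Glutathione donor and nickel acceptor beads followed; AlphaScreen signal read after 1 h.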
CCT modulator: cytosolic chaperonin activity modulation | purified chaperonin ATPase assay, HTRF ADP detection, 30 min | activity change, % (concentration not given with the values), hits read low | actives 0.3% (n = 360,000); in the data active means activity change below about -30%
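Nucleotide hydrolysis assay: TRiC at 20–40 nM final (set by batch activity) with 10 uM ATP, 30 min at 37 °C, in presence of 76 uM compound. Detection by competitive ADP HTRF, 30 min ambient.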
Akt phos inh: Akt phosphorylation inhibition | Neuro2A IGF-stimulated pAkt S473 HTRF, 20 min; hits give low values | activity change, % for hits at 50 µM | actives 0.32% (n = 360,000) | AID 651550; in the data active means activity change below about -80%; inconclusive means mostly about -51% to -80%
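Neuro2A cells in DMEM with 0.5% FBS, overnight at 37 deg C, given compound at single 50 µM final, then IGF (6 nM final) for 20 min at 37 deg C. Lysed; phospho-Akt Ser473 by HTRF after 24 h, 665/615 ratio.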
Six1-Eya2 inh: inhibitors of human Six1/Eya2 interaction; Q15475+O00167; AlphaScreen GST-Six1/His-Eya2 binding, biochemical; hits give low values; activity change, % (test concentration not listed); actives 0.56% (n = 360,000); AID 651725
Target sequence (O00167 whole entry, looked up): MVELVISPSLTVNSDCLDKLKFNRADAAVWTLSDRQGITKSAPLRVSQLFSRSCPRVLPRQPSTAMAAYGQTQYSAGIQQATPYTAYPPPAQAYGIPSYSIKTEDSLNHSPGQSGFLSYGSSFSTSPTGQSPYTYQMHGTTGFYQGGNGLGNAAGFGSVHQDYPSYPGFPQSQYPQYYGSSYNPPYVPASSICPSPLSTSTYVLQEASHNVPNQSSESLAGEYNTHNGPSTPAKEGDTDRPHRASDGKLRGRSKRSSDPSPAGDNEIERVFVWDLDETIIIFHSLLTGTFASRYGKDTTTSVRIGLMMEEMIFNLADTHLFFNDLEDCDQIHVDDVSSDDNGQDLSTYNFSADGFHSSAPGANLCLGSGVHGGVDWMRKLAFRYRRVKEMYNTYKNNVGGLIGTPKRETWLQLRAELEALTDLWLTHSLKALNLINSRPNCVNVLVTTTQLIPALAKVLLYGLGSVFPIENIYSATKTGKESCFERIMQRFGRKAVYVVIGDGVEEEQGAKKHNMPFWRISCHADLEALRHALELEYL
Target sequence (Q15475 whole entry, looked up): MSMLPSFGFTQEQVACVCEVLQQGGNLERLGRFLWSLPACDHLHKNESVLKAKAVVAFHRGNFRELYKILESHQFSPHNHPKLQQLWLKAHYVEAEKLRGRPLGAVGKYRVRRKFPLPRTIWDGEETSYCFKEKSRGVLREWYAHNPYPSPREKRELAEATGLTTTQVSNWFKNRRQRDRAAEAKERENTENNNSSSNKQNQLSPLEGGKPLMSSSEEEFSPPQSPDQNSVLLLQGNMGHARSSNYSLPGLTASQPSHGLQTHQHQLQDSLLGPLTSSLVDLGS
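Homogeneous AlphaScreen proximity assay pairing GST-Six1 with His-tagged Eya2 (added as 5X mix: 250 nM and 500 nM) in 50 mM Tris pH 8.0, 300 mM NaCl, 1 mM TCEP. Glutathione donor and nickel acceptor beads; 1 h, 37 °C, dark.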
Numbers without * were called inactive. Unless noted, no stated cut-off is given here; in the data, active means activity change below about -65%; inconclusive means mostly about -30% to -63%; inactive means weaker than that. On the % scale 0 is the no-effect control and ±100 the full control effect.

O=C(O)c1cc(N2C(=O)C=CC2=O)cc(N2C(=O)C=CC2=O)c1 was read as CtBP-E1A blk -11, CCT modulator 2, Akt phos inh inactive and Six1-Eya2 inh -74*.
`Cc1cnc(C)c(Nc2nc(C(N)Cc3ccc(F)cc3)cs2)n1` (stereo not given) gave CtBP-E1A blk inconclusive, CCT modulator -1, Akt phos inh inactive and Six1-Eya2 inh inconclusive.
Screening Cc1ccc(C(=O)NC(=S)/C=C2\N(C)c3ccccc3C2(C)C)cc1 returned CtBP-E1A blk -81*, CCT modulator 1, Akt phos inh inactive and Six1-Eya2 inh -75*.
`O=C(Nc1ccn(CCCN2CCN(c3ccccn3)CC2)c(=O)n1)OCc1ccccc1` gave CtBP-E1A blk -11, CCT modulator -1, Akt phos inh inactive and Six1-Eya2 inh -9.
For O=C(NCC(c1ccccc1)N1CCCC1)C1CCN(C(=O)Nc2ccccc2)CC1 (stereo not given) the results were CtBP-E1A blk 12, CCT modulator 0, Akt phos inh inactive and Six1-Eya2 inh -8.
COc1ccc(N)c2c1C(=O)c1ccccc1C2=O was read as CtBP-E1A blk inconclusive, CCT modulator -3, Akt phos inh inactive and Six1-Eya2 inh -11.
For Cc1c(CCC(=O)NCCCCCC(=O)O)c(=O)oc2cc3occ(-c4ccccc4)c3cc12 the results were CCT modulator 1, Akt phos inh inactive and Six1-Eya2 inh -68*.
For CCc1occc(=O)c1Oc1cc(NN2CCCCC2)c([N+](=O)[O-])cc1[N+](=O)[O-] the results were CtBP-E1A blk -2, CCT modulator 0, Akt phos inh inactive and Six1-Eya2 inh -10.
`NC(COCc1ccccc1)c1csc(Nc2ccccn2)n1` (stereo not given) gave CtBP-E1A blk -90*, CCT modulator -2, Akt phos inh inactive and Six1-Eya2 inh -89*.
For CC(=NNC(=S)N1CCN(c2ccccn2)CC1)c1ccccn1 the results were CtBP-E1A blk inconclusive, CCT modulator -3, Akt phos inh inactive and Six1-Eya2 inh inconclusive.
For Cc1ccc(-c2nnc3ccc(SCC(=O)Nc4cc(C)on4)nn23)cc1 the results were CtBP-E1A blk -8, CCT modulator -3, Akt phos inh inactive and Six1-Eya2 inh -3.
`c1ccc(-c2ccc(-c3ccccn3)s2)nc1` gave CtBP-E1A blk 2, CCT modulator 0, Akt phos inh inactive and Six1-Eya2 inh 15.
`CCSc1nnc(NC(=O)c2cc3c(s2)CCCC3)s1` gave CtBP-E1A blk 8, CCT modulator -4, Akt phos inh -81%* and Six1-Eya2 inh 4.
Screening Nc1nc(-c2ccc(Cl)cc2)nn1C(=O)c1cccs1 returned CtBP-E1A blk 0, CCT modulator -3, Akt phos inh inactive and Six1-Eya2 inh 2.
Screening COc1cc2[nH]c(=S)nc(NCc3cccs3)c2cc1OC returned CtBP-E1A blk -90*, CCT modulator 1, Akt phos inh inactive and Six1-Eya2 inh -84*.
Cc1ccc(-c2nn(-c3ccccc3)cc2CC(=S)N2CCOCC2)cc1 was read as CCT modulator -1, Akt phos inh inactive and Six1-Eya2 inh -9.
For COc1cc([N+](=O)[O-])ccc1NC(=S)NNC(=O)CCC(=O)Nc1ccccc1Cl the results were CtBP-E1A blk -7, CCT modulator 0, Akt phos inh inactive and Six1-Eya2 inh -5.
`CCOc1ccc2nc(SCC(=O)NCC3CCCO3)sc2c1` (stereo not given) gave CtBP-E1A blk 0, CCT modulator -3, Akt phos inh inactive and Six1-Eya2 inh 9.
COc1cccc(CN2CC(C(=O)N(C)Cc3nc(C)cs3)CCC2=O)c1 (stereo not given) was read as CtBP-E1A blk 5, CCT modulator -31*, Akt phos inh inactive and Six1-Eya2 inh 0.
Screening COc1cc(C(=O)Oc2ccc3c(c2)OCC3=O)cc(OC)c1OC returned CtBP-E1A blk -9, CCT modulator 0, Akt phos inh inactive and Six1-Eya2 inh -21.
Nc1c(C(=O)Nc2ccccc2F)sc2nc(Cc3ccccc3)cc(C(F)(F)F)c12 was read as CtBP-E1A blk 16, CCT modulator -1, Akt phos inh -109%* and Six1-Eya2 inh 17.
For NC(=O)/C(=C/c1cccnc1)NC(=O)c1ccccc1 the results were CtBP-E1A blk 5, CCT modulator -1, Akt phos inh inactive and Six1-Eya2 inh 0.
`CCOC(=O)CSc1nc2cc3c(cc2cc1C#N)OCO3` gave CtBP-E1A blk 6, CCT modulator -3, Akt phos inh inactive and Six1-Eya2 inh 2.
For COc1ccc2nc(-c3ccccc3)[nH]c(=O)c2c1 the results were CtBP-E1A blk -1, CCT modulator -2, Akt phos inh inactive and Six1-Eya2 inh 1.
Screening CNS(=O)(=O)c1cccc(C(=O)OCC(=O)Nc2ccc3ccccc3c2)c1 returned CtBP-E1A blk 4, CCT modulator -5, Akt phos inh inactive and Six1-Eya2 inh -4.
For O=C(N/N=C/c1sc2ccccc2c1O)c1ccccc1 the results were CtBP-E1A blk inconclusive, CCT modulator -2, Akt phos inh inactive and Six1-Eya2 inh -87*.
For O=C(N/N=C/c1ccc(O)cc1)c1cccc(C(F)(F)F)c1 the results were CtBP-E1A blk -3, CCT modulator -1, Akt phos inh inactive and Six1-Eya2 inh -2.
`COCCn1nnnc1C(c1cc2cccc(C)c2[nH]c1=O)N1CCN(c2ccccc2F)CC1` (stereo not given) gave CtBP-E1A blk -6, CCT modulator 2, Akt phos inh -90%* and Six1-Eya2 inh -9.
COc1ccccc1-c1noc2c1C(=O)N(Cc1cn(-c3ccccc3OC)nn1)CC2 was read as CtBP-E1A blk 3, CCT modulator -3, Akt phos inh inactive and Six1-Eya2 inh -10.
Screening Cc1ccc(-c2nnc(Nc3ccccc3)o2)cc1 returned CtBP-E1A blk 12, CCT modulator 0, Akt phos inh inactive and Six1-Eya2 inh 1.
COc1ccc(-c2noc(CNC(=O)CCCN3C(=O)[C@H]4CC=CC[C@H]4C3=O)n2)cc1 was read as CtBP-E1A blk -8, CCT modulator -1, Akt phos inh inactive and Six1-Eya2 inh -1.
For O=C(O)c1ccc2c(c1Nc1ccccc1)C(=O)c1ccccc1C2=O the results were CtBP-E1A blk inconclusive, CCT modulator 0, Akt phos inh inactive and Six1-Eya2 inh -66*.
`COc1ccccc1NC(=O)CSc1ccc(-c2ccccn2)nn1` gave CtBP-E1A blk -90*, CCT modulator -1, Akt phos inh inactive and Six1-Eya2 inh -89*.
Screening O=C(Nc1ccccc1C(=O)O)c1ccc(NC(=O)C2CC2)cc1 returned CtBP-E1A blk inconclusive, CCT modulator -2, Akt phos inh inactive and Six1-Eya2 inh -81*.
For O=C(c1cc2ccccc2oc1=O)N1CCN(Cc2ccc3c(c2)OCO3)CC1 the results were CtBP-E1A blk -2, CCT modulator -1, Akt phos inh inactive and Six1-Eya2 inh 0.
